Assays:
Test in all cases: DAPPL (digital affinity profiling via proximity ligation, sequencing); 10 mM Tris-HCl pH 7.5, 50 mM NaCl, 1 mM DTT, 4% glycerol, room temperature, 30 min; GST-TFs on glutathione beads, 16-mer random dsDNA library, 0.1% formaldehyde crosslink after washing; high values mean tight binding
Conditions in all cases: protein: recombinant; tags: N-terminal GST; dsDNA, one strand shown
FLI1 = target: T1, FLI1 (Homo sapiens, UniProt Q01543 1-452)
T1 sequence: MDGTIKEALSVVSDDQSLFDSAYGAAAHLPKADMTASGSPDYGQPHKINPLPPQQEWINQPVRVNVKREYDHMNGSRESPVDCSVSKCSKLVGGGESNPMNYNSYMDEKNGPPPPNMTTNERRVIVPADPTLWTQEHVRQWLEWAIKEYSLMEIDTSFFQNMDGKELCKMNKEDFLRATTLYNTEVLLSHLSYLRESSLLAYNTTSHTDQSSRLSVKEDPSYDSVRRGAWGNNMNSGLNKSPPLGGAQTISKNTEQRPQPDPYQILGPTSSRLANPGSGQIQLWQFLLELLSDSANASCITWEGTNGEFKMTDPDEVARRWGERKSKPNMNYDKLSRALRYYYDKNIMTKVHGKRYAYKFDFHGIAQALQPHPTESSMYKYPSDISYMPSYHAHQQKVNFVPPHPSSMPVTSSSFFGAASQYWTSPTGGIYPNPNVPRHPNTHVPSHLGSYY
Procedure, shortened: (§1)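 Binding signal is defined as a hexamer's read frequency for one factor over its frequency for the tag-only sample. To obtain reads, GST-fused human transcription factors were expressed in yeast, captured on glutathione beads, barcoded with DNA and pooled with that sample. Pools met 200 nmole of a 16-mer random double-stranded DNA library in Tris/NaCl/DTT/glycerol buffer for 30 min at room temperature before washing, 0.1% formaldehyde crosslinking, proximity ligation (BsaI/T4 ligase, 1 h, 37 °C), PCR and Illumina NextSeq500 sequencing.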

GABPA = target: T2, GABPA (Homo sapiens, UniProt Q06546 1-454)
T2 sequence: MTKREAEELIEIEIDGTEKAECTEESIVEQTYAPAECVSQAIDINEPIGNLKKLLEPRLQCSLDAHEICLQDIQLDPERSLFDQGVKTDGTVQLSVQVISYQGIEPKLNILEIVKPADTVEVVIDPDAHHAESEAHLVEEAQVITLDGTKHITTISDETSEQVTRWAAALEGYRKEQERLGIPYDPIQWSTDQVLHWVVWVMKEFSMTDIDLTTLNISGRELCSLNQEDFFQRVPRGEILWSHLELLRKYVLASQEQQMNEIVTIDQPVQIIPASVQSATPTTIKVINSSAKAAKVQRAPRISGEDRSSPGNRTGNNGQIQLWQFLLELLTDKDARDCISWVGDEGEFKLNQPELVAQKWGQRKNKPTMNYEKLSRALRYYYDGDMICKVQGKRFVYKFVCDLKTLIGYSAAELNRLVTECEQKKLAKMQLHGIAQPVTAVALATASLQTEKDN
Procedure, shortened: as §1

ERG = target: T3, ERG (Homo sapiens, UniProt P11308 1-479)
T3 sequence: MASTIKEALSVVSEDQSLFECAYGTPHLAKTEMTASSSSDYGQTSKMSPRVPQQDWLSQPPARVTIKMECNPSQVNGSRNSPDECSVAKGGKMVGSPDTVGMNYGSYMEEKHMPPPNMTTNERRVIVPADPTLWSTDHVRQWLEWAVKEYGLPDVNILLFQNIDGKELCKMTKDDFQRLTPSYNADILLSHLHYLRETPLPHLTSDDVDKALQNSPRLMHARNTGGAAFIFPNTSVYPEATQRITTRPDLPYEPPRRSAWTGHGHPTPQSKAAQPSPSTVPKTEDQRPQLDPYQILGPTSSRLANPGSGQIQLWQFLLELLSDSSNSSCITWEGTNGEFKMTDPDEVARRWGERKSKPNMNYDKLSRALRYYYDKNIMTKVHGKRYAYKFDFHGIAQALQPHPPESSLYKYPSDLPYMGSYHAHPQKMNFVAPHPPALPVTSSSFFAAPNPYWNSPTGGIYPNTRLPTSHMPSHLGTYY
Procedure, shortened: as §1

ELF1 = ELF1 (Homo sapiens, UniProt P32519 1-619)
Sequence of ELF1 (P32519 whole entry): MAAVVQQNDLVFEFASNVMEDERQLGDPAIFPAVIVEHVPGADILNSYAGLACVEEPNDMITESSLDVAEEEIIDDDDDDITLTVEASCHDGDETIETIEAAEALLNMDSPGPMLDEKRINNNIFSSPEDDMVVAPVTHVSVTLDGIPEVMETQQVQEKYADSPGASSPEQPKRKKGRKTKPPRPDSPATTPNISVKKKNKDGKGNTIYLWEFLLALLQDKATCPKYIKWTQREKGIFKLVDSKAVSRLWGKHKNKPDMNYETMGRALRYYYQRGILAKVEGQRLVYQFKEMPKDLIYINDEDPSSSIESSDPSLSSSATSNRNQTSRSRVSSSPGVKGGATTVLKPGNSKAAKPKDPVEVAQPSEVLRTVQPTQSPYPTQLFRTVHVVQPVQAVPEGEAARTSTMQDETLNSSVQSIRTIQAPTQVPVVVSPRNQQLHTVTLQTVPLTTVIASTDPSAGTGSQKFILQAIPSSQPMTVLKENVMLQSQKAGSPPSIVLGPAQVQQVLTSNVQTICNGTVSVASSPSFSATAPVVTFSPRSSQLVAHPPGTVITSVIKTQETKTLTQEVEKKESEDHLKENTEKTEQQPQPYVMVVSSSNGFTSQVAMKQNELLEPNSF
Procedure, shortened: as §1

SPI1 = SPI1 (Homo sapiens, UniProt P17947 1-270)
Procedure, shortened: as §1

FEV = target: T4, FEV (Homo sapiens, UniProt Q99581 1-238)
T4 sequence: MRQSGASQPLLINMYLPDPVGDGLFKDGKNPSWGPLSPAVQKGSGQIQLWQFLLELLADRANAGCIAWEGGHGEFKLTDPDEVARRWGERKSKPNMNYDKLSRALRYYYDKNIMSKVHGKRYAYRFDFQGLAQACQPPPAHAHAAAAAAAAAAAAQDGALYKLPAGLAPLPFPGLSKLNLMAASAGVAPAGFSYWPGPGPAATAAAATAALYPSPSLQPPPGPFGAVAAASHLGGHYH
Procedure, shortened: as §1

ETV5 = ETV5 (Homo sapiens, UniProt P41161 1-510)
Sequence of ETV5 (P41161 whole entry): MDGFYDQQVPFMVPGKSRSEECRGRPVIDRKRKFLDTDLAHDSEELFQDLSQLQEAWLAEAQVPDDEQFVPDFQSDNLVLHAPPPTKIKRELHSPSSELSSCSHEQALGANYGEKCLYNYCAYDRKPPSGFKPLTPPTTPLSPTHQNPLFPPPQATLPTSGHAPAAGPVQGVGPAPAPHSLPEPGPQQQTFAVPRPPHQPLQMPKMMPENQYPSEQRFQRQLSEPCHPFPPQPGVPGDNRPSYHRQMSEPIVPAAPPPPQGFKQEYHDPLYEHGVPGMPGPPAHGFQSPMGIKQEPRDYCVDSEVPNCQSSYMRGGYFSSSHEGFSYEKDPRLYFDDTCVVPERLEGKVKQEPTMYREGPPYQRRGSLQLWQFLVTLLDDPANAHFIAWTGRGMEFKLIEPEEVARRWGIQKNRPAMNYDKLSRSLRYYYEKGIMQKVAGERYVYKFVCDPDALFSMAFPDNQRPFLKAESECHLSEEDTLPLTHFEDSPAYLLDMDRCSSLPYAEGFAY
Procedure, shortened: as §1

SPIC = target: T5, SPIC (Homo sapiens, UniProt Q8N5J4 1-248)
T5 sequence: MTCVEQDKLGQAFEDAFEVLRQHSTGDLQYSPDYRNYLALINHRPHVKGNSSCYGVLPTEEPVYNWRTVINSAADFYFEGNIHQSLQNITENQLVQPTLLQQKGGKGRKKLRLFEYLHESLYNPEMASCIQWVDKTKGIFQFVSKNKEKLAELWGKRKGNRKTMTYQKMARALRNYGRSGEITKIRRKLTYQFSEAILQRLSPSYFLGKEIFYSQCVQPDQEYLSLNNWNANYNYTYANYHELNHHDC
Procedure, shortened: as §1

ELF4 = ELF4 (Homo sapiens, UniProt Q99607 1-663)
Sequence of ELF4 (Q99607 whole entry): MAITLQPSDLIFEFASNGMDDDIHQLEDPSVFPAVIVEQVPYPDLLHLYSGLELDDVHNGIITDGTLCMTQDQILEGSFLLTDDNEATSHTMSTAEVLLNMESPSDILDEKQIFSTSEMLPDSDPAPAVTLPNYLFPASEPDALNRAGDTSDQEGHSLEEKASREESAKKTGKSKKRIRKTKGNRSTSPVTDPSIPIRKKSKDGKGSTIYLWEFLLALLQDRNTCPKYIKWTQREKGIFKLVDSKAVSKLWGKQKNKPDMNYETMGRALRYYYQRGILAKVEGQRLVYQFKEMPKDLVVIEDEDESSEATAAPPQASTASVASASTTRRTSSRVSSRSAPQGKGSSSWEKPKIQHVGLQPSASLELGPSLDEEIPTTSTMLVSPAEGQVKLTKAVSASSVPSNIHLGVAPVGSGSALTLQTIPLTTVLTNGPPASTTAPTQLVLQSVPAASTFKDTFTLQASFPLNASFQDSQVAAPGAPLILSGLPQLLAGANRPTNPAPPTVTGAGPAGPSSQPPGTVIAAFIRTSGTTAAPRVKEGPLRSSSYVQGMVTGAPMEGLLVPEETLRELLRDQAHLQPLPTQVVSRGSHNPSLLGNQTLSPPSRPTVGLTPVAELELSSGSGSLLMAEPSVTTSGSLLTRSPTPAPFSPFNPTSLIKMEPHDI
Procedure, shortened: as §1

ETV1 = ETV1 (Homo sapiens, UniProt P50549 1-477)
Sequence of ETV1 (P50549 whole entry): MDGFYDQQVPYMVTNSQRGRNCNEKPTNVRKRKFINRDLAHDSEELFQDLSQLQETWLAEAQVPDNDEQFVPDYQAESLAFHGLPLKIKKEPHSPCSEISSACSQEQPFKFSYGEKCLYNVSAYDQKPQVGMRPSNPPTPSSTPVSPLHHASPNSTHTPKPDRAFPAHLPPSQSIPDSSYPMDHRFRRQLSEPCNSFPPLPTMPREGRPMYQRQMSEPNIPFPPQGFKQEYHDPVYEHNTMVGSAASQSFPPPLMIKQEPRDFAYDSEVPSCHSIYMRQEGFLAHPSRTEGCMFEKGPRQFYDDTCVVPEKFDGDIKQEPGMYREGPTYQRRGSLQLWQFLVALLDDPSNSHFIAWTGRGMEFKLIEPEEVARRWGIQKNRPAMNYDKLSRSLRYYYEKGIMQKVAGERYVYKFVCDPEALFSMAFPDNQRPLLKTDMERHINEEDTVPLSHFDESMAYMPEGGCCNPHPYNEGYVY
Procedure, shortened: as §1

ETS2 = target: T6, ETS2 (Homo sapiens, UniProt P15036 1-469)
T6 sequence: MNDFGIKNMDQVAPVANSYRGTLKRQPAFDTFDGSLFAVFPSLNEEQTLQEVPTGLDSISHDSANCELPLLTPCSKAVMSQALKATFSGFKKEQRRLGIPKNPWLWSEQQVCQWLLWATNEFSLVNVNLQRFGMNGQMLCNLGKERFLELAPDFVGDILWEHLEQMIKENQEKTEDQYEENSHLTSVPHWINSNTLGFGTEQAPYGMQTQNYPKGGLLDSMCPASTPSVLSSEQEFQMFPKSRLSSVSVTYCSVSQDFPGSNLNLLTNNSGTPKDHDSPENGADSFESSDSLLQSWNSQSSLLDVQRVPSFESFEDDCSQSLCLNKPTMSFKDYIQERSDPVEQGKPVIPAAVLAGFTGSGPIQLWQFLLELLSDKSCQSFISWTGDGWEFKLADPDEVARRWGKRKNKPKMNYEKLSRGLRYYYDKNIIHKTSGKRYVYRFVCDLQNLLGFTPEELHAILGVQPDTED
Procedure, shortened: as §1

SPDEF = target: T7, SPDEF (Homo sapiens, UniProt O95238 1-335)
T7 sequence: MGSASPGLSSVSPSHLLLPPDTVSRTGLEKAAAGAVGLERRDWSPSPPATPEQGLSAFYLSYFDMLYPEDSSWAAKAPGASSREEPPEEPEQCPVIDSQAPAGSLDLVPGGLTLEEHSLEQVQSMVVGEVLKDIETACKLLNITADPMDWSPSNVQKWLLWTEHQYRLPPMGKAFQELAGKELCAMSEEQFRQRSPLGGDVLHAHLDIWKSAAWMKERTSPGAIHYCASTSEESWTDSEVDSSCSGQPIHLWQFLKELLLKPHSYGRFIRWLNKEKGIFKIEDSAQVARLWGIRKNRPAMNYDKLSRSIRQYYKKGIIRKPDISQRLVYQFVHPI
Procedure, shortened: as §1

ETV3 = target: T8, ETV3 (Homo sapiens, UniProt P41162-2 1-143)
T8 sequence: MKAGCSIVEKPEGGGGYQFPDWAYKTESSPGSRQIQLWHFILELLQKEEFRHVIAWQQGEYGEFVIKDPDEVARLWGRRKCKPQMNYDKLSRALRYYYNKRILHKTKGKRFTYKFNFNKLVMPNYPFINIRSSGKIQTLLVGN
Procedure, shortened: as §1

EHF = target: T9, EHF (Homo sapiens, UniProt Q9NZC4 1-300)
T9 sequence: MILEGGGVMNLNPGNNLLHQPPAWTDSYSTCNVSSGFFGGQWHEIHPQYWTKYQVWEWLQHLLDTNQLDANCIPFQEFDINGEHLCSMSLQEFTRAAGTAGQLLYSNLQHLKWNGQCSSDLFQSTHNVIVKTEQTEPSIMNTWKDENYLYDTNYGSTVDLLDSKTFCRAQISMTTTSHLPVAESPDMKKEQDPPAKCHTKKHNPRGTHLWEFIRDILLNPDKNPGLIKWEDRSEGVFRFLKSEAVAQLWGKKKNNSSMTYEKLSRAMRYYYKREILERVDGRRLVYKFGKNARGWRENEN
Procedure, shortened: as §1

SPIB = SPIB (Homo sapiens, UniProt Q01892 1-262)
Sequence of SPIB (Q01892 whole entry): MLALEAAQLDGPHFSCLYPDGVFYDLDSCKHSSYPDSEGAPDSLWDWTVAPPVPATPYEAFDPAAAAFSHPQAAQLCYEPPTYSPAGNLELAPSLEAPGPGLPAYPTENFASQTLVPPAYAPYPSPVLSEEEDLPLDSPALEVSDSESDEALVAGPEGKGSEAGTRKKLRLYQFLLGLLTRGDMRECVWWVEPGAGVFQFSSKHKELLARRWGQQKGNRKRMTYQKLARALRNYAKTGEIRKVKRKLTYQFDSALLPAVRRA
Procedure, shortened: as §1

ERF = target: T10, ERF (Homo sapiens, UniProt P50548 1-548)
T10 sequence: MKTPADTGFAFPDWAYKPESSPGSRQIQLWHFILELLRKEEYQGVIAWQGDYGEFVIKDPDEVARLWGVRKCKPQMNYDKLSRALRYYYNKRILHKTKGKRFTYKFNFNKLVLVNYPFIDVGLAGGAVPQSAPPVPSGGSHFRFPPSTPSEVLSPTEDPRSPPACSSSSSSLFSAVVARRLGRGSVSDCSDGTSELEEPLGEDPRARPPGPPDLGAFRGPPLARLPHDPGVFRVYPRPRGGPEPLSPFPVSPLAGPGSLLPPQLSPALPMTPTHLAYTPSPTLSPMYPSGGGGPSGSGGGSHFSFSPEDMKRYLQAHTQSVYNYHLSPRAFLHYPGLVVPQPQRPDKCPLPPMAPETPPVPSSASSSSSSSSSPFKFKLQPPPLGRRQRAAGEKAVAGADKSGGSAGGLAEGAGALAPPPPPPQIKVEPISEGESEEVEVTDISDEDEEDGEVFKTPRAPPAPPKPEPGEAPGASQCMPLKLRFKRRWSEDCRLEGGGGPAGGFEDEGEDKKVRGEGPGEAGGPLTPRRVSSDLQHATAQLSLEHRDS
Procedure, shortened: as §1

ETV3L = target: T11, ETV3L (Homo sapiens, UniProt Q6ZN32 1-361)
T11 sequence: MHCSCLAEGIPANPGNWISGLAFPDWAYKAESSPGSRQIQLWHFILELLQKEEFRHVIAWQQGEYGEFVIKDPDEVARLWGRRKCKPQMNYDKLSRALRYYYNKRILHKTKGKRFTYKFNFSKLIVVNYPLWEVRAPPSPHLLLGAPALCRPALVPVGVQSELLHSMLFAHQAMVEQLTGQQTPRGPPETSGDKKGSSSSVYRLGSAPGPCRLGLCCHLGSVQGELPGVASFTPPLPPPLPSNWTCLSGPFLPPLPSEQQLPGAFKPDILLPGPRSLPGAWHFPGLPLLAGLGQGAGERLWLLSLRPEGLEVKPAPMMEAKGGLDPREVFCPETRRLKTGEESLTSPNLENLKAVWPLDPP
Procedure, shortened: as §1

ETV6 = ETV6 (Homo sapiens, UniProt P41212 1-452)
Sequence of ETV6 (P41212 whole entry): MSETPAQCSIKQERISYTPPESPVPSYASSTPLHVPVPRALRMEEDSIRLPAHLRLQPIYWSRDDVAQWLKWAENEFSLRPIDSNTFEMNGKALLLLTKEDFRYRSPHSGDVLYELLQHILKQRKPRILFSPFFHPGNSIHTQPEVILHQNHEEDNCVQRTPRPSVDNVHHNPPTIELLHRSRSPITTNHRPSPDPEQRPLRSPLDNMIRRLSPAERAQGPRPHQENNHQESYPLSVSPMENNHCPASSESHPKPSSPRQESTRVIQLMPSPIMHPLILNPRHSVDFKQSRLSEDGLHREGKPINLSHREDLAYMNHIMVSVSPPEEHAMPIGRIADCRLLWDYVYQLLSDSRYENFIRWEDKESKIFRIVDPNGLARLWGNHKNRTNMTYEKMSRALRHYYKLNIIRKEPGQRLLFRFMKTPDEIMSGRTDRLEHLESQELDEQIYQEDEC
Procedure, shortened: as §1

Row | Sequence | binding signal (FLI1) | binding signal (GABPA) | binding signal (ERG) | binding signal (ELF1) | binding signal (SPI1) | binding signal (FEV) | binding signal (ETV5) | binding signal (SPIC) | binding signal (ELF4) | binding signal (ETV1) | binding signal (ETS2) | binding signal (SPDEF) | binding signal (ETV3) | binding signal (EHF) | binding signal (SPIB) | binding signal (ERF) | binding signal (ETV3L) | binding signal (ETV6)
1 | GGCCCC | 1.02 fold enrichment (6-mer frequency, TF over GST control) | 1.03 fold enrichment (6-mer frequency, TF over GST control) | 1.04 fold enrichment (6-mer frequency, TF over GST control) | 1.02 fold enrichment (6-mer frequency, TF over GST control) | 1.03 fold enrichment (6-mer frequency, TF over GST control) | 1.06 fold enrichment (6-mer frequency, TF over GST control) | 1.02 fold enrichment (6-mer frequency, TF over GST control) | 1.01 fold enrichment (6-mer frequency, TF over GST control) | 1 fold enrichment (6-mer frequency, TF over GST control) | 1.03 fold enrichment (6-mer frequency, TF over GST control) | 1.03 fold enrichment (6-mer frequency, TF over GST control) | 1.05 fold enrichment (6-mer frequency, TF over GST control) | 1.05 fold enrichment (6-mer frequency, TF over GST control) |  |  |  |  | 
2 | CACGGA | 1.03 fold enrichment (6-mer frequency, TF over GST control) |  | 1.04 fold enrichment (6-mer frequency, TF over GST control) | 1.04 fold enrichment (6-mer frequency, TF over GST control) |  |  | 1.05 fold enrichment (6-mer frequency, TF over GST control) | 1.06 fold enrichment (6-mer frequency, TF over GST control) | 1.03 fold enrichment (6-mer frequency, TF over GST control) | 1.06 fold enrichment (6-mer frequency, TF over GST control) |  | 1.25 fold enrichment (6-mer frequency, TF over GST control) | 1.22 fold enrichment (6-mer frequency, TF over GST control) | 1.1 fold enrichment (6-mer frequency, TF over GST control) | 1.05 fold enrichment (6-mer frequency, TF over GST control) | 1.01 fold enrichment (6-mer frequency, TF over GST control) | 1.04 fold enrichment (6-mer frequency, TF over GST control) | 1.09 fold enrichment (6-mer frequency, TF over GST control)
